# Results taken from the supplement of paper PMC8728848.
# Many of the other results were omitted from the sample, so the strongest signals are more common in it than they were.
# B1: PGP3 (Chlamydia trachomatis), P0CE18 (protein)
# chain: MGNSGFYLYNTQNCVFADNIKVGQMTEPLKDQQIILGTTSTPVAAKMTASDGISLTVSNNPSTNASITIGLDAEKAYQLILEKLGDQILGGIADTIVDSTVQDILDKITTDPSLGLLKAFNNFPITNKIQCNGLFTPRNIETLLGGTEIGKFTVTPKSSGSMFLVSADIIASRMEGGVVLALVREGDSKPYAISYGYSSGVPNLCSLRTRIINTGLTPTTYSLRVGGLESGVVWVNALSNGNDILGITNTSNVSFLEVIPQTNA
# Key:
# Test in all cases: glycan array binding signal (z-score within array); higher = stronger binding
# Settings in all cases: glycan notation: IUPAC condensed, linker removed
# [1] = target: Fuc(a1-2)Gal(b1-3)GlcNAc(b1-3)[Gal(b1-4)GlcNAc(b1-6)]Gal(b1-4)Glc
# Summary of the method: (§1)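 The binding signal is a Z-score computed within each array and averaged over linkers. Arrays of the same protein sequence at different concentrations or buffers were also averaged together. Data originate from 3228 arrays in the Consortium for Functional Glycomics database, kept only where the protein sequence was available.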
# [2] = target: Fuc(a1-2)Gal(b1-3)[Fuc(a1-4)]GlcNAc(b1-3)[Fuc(a1-3)[Gal(b1-4)]GlcNAc(b1-6)]Gal(b1-4)Glc
# Summary of the method: as §1
# [3] = target: Fuc(a1-2)Gal(b1-4)GlcNAc(b1-2)Man(a1-3)[Fuc(a1-2)Gal(b1-4)GlcNAc(b1-2)Man(a1-6)]Man(b1-4)GlcNAc(b1-4)GlcNAc
# Summary of the method: as §1
# [4] = target: Fuc(a1-2)Gal(b1-4)GlcNAc(b1-2)[Fuc(a1-2)Gal(b1-4)GlcNAc(b1-4)]Man(a1-3)[Fuc(a1-2)Gal(b1-4)GlcNAc(b1-2)Man(a1-6)]Man(b1-4)GlcNAc(b1-4)GlcNAc
# Summary of the method: as §1
# [5] = target: Fuc(a1-2)[Gal(a1-3)]Gal(b1-3)GlcNAc(b1-2)Man(a1-3)[Fuc(a1-2)[Gal(a1-3)]Gal(b1-3)GlcNAc(b1-2)Man(a1-6)]Man(b1-4)GlcNAc(b1-4)GlcNAc
# Summary of the method: as §1
# [6] = target: Fuc(a1-2)[Gal(a1-3)]Gal(b1-3)GlcNAc(b1-2)Man(a1-3)[Fuc(a1-2)[Gal(a1-3)]Gal(b1-3)GlcNAc(b1-2)Man(a1-6)]Man(b1-4)GlcNAc(b1-4)[Fuc(a1-6)]GlcNAc
# Summary of the method: as §1
# [7] = target: Fuc(a1-2)[Gal(a1-3)]Gal(b1-4)GlcNAc
# Summary of the method: as §1
# [8] = target: Fuc(a1-2)[Gal(a1-4)]Gal(b1-4)GlcNAc
# Summary of the method: as §1
# [9] = target: Fuc(a1-2)[GalNAc(a1-3)]Gal(b1-3)GlcNAc
# Summary of the method: as §1
# [10] = target: Fuc(a1-2)[GalNAc(a1-3)]Gal(b1-3)GlcNAc(b1-3)GalNAc
# Summary of the method: as §1
# [11] = target: Fuc(a1-2)[GalNAc(a1-3)]Gal(b1-4)GlcNAc(b1-3)Gal(b1-4)GlcNAc
# Summary of the method: as §1
# [12] = target: Fuc(a1-3)[Gal(b1-4)]GlcNAc(b1-2)Man(a1-3)[Fuc(a1-3)[Gal(b1-4)]GlcNAc(b1-2)Man(a1-6)]Man(b1-4)GlcNAc(b1-4)GlcNAc
# Summary of the method: as §1
# [13] = target: Fuc(a1-3)[Gal(b1-4)]GlcNAc(b1-2)Man(a1-3)[Fuc(a1-3)[Gal(b1-4)]GlcNAc(b1-2)Man(a1-6)]Man(b1-4)GlcNAc(b1-4)[Fuc(a1-6)]GlcNAc
# Summary of the method: as §1
# [14] = target: Gal(a1-3)Gal(b1-4)[Fuc(a1-3)]GlcNAc
# Summary of the method: as §1
# [15] = target: Gal(a1-4)Gal(b1-3)GlcNAc(b1-2)Man(a1-3)[Gal(a1-4)Gal(b1-3)GlcNAc(b1-2)Man(a1-6)]Man(b1-4)GlcNAc(b1-4)GlcNAc
# Summary of the method: as §1
# [16] = target: Gal(a1-4)Gal(b1-4)GlcNAc(b1-3)Gal(b1-4)Glc
# Summary of the method: as §1
# Gal(b1-2)Gal = target: Gal(b1-2)Gal
# Summary of the method: as §1
# [17] = target: Gal(b1-4)GlcNAc(b1-2)Man(a1-3)[Gal(b1-4)GlcNAc(b1-2)][GlcNAc(b1-4)]Man(b1-4)GlcNAc(b1-4)GlcNAc
# Summary of the method: as §1
# [18] = target: Gal(b1-4)GlcNAc(b1-3)Gal(b1-4)Glc
# Summary of the method: as §1
# [19] = target: Gal(b1-4)GlcNAc(b1-3)Gal(b1-4)[Fuc(a1-3)]GlcNAc(b1-3)Gal(b1-4)[Fuc(a1-3)]GlcNAc
# Summary of the method: as §1
# Gal3S(b1-4)Glc = target: Gal3S(b1-4)Glc
# Summary of the method: as §1
# [20] = target: GalNAc(a1-3)GalNAc(b1-3)Gal(a1-4)Gal(b1-4)Glc
# Summary of the method: as §1
# [21] = target: GalNAc(b1-3)Gal(a1-6)Gal(b1-4)Glc
# Summary of the method: as §1
# GalNAc(b1-6)GalNAc = target: GalNAc(b1-6)GalNAc
# Summary of the method: as §1
# [22] = target: Glc(a1-4)Glc(a1-4)Glc(a1-4)Glc
# Summary of the method: as §1
# [23] = target: GlcNAc(a1-4)Gal(b1-4)GlcNAc(b1-3)Gal(b1-4)GlcNAc
# Summary of the method: as §1
# GlcNAc(b1-4)GlcNAc = target: GlcNAc(b1-4)GlcNAc
# Summary of the method: as §1
# [24] = target: GlcNAc(b1-4)GlcNAc(b1-4)GlcNAc(b1-4)GlcNAc(b1-4)GlcNAc
# Summary of the method: as §1
# Kdn(a2-3)Gal(b1-4)GlcNAc = target: Kdn(a2-3)Gal(b1-4)GlcNAc
# Summary of the method: as §1
# [25] = target: Kdn(a2-3)Gal(b1-4)[Fuc(a1-3)]GlcNAc
# Summary of the method: as §1
# [26] = target: Man(a1-2)Man(a1-3)[Man(a1-2)Man(a1-6)]Man
# Summary of the method: as §1
# [27] = target: Man(a1-2)Man(a1-6)[Man(a1-3)]Man(a1-6)[Man(a1-2)Man(a1-2)Man(a1-3)]Man
# Summary of the method: as §1
# Man(a1-3)[Man(a1-6)]Man = target: Man(a1-3)[Man(a1-6)]Man
# Summary of the method: as §1
# [28] = target: Man(a1-3)[Man(a1-6)]Man(a1-6)[Man(a1-3)]Man
# Summary of the method: as §1
# Neu5Ac(a2-3)Gal = target: Neu5Ac(a2-3)Gal
# Summary of the method: as §1
# [29] = target: Neu5Ac(a2-3)Gal6S(b1-4)GlcNAc
# Summary of the method: as §1
# [30] = target: Neu5Ac(a2-6)GlcNAc(b1-4)GlcNAc
# Summary of the method: as §1
# [31] = target: Neu5Ac(a2-8)Neu5Ac(a2-8)Neu5Ac
# Summary of the method: as §1
# [32] = target: Neu5Ac(a2-8)Neu5Ac(a2-8)Neu5Ac(a2-3)Gal(b1-4)Glc
# Summary of the method: as §1
# [33] = target: Neu5Ac9Ac(a2-3)Gal(b1-3)GlcNAc
# Summary of the method: as §1
# [34] = target: Neu5Gc(b2-6)Gal(b1-4)GlcNAc
# Summary of the method: as §1
binder,measurement,setting,value
B1,glycan array binding signal (z-score),[1],0.289
same,glycan array binding signal (z-score),[2],-0.443
same,glycan array binding signal (z-score),[3],-0.053
same,glycan array binding signal (z-score),[4],2.62
same,glycan array binding signal (z-score),[5],5.67
same,glycan array binding signal (z-score),[6],0.251
same,glycan array binding signal (z-score),[7],-1.17
same,glycan array binding signal (z-score),[8],-0.649
same,glycan array binding signal (z-score),[9],0.499
same,glycan array binding signal (z-score),[10],2.46
same,glycan array binding signal (z-score),[11],0.028
same,glycan array binding signal (z-score),[12],2.78
same,glycan array binding signal (z-score),[13],-0.169
same,glycan array binding signal (z-score),[14],-0.404
same,glycan array binding signal (z-score),[15],3.06
same,glycan array binding signal (z-score),[16],-0.099
same,glycan array binding signal (z-score),Gal(b1-2)Gal,0.34
same,glycan array binding signal (z-score),[17],1.19
same,glycan array binding signal (z-score),[18],-0.67
same,glycan array binding signal (z-score),[19],0.322
same,glycan array binding signal (z-score),Gal3S(b1-4)Glc,-0.636
same,glycan array binding signal (z-score),[20],1.04
same,glycan array binding signal (z-score),[21],2.89
same,glycan array binding signal (z-score),GalNAc(b1-6)GalNAc,0.114
same,glycan array binding signal (z-score),[22],0.478
same,glycan array binding signal (z-score),[23],1.53
same,glycan array binding signal (z-score),GlcNAc(b1-4)GlcNAc,0.682
same,glycan array binding signal (z-score),[24],1.18
same,glycan array binding signal (z-score),Kdn(a2-3)Gal(b1-4)GlcNAc,1.53
same,glycan array binding signal (z-score),[25],0.816
same,glycan array binding signal (z-score),[26],0.09
same,glycan array binding signal (z-score),[27],0.585
same,glycan array binding signal (z-score),Man(a1-3)[Man(a1-6)]Man,-0.232
same,glycan array binding signal (z-score),[28],0.157
same,glycan array binding signal (z-score),Neu5Ac(a2-3)Gal,0.478
same,glycan array binding signal (z-score),[29],2.5
same,glycan array binding signal (z-score),[30],-1.37
same,glycan array binding signal (z-score),[31],1.11
same,glycan array binding signal (z-score),[32],2.79
same,glycan array binding signal (z-score),[33],2.73
same,glycan array binding signal (z-score),[34],-1.1
